Where “and” joins values, the source holds several entries; their conditions need not be identical. Identical values can stand only once. Out of some 350,000 compounds screened, about 31,000 (8.9%) were called active. Roughly 15% stayed inconclusive and do not appear here. The call rests on the fitted dose curve; in most records, active means well fitted inhibition curve with a large enough effect; inconclusive means small, poorly fitted or top-dose-only effect; inactive means no such curve, though single readings can be large or run the other way. What follows is part of a selection rich in actives, with near analogues and random picks from the rest. A structure can be active in one record and inactive in another.
What follows are compounds tested against Histone-lysine N-methyltransferase EHMT2 (Homo sapiens) (UniProt Q96KQ7) (assay: qHTS Assay for Inhibitors of Histone Lysine Methyltransferase G9a). Conditions: G9a H3K9 monomethylation, AlphaScreen, 2 h; series mostly up to 59 µM; activity, negative = inhibition: at the top concentration.
Method in brief: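 Chemiluminescent proximity detection of H3K9 monomethylation, read after 10 min bead incubation in the dark. Reaction: 20 nM G9a, 500 nM biotin-H3K9 peptide, 20 uM SAM cofactor, 2 h, room temperature, following 15 min enzyme-compound preincubation.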
Further: nearly all actives have a fitted effect of over 75% in size.
On the % scale 0 is the no-effect control and ±100 the full control effect; potency means the concentration at half of the fitted maximal effect.

Sequence of Histone-lysine N-methyltransferase EHMT2 (Homo sapiens) (Q96KQ7 913-1193 limits assumed): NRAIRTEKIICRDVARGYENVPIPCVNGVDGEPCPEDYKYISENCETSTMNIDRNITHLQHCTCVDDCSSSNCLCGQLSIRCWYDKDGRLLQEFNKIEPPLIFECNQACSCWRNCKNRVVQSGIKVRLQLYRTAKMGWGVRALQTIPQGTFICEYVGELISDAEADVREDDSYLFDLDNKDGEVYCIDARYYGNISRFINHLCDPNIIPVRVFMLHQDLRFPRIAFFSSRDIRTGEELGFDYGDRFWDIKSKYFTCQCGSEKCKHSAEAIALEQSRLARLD

Structure (SMILES)	activity, negative = inhibition	Potency
O=C1CCc2cc(S(=O)(=O)Nc3ccc(C(F)(F)F)cc3)cc3c2N1CC3	-22.3% [at 0.501 µM] (inactive)	–
Cc1cc(-c2ccc(C)c(S(=O)(=O)NCCCN(Cc3ccccc3)C(C)C)c2)on1	13.8% [at 102 µM] (inactive)	–
COc1ccc(-c2nc(CS(=O)(=O)CC(=O)NCc3cccc(Br)c3)c(C)o2)cc1	–	44.7 µM (active)
O=C(COC(=O)CCOc1ccccc1)Nc1cc(S(=O)(=O)N2CCCCC2)ccc1Cl	4.58% [at 2.33 µM] (inactive)	–
COc1cc(/C=N/NC(=O)CNC(=O)c2ccncc2)ccc1OC(C)=O	15.1% [at 102 µM] (inactive)	–
CCOc1ccc(S(=O)(=O)N2CCCCC2)cc1NC(=O)CN1CCCC1c1cccs1 (centres undefined)	19.5% [at 2.33 µM] (inactive)	–
CC(=O)c1c(C)oc2ccc(NS(=O)(=O)c3ccc(C(=O)O)cc3)cc12	1.03% (inactive)	–
CC(C)(C)n1ncc2c(=O)n(Cc3c(Cl)cccc3Br)cnc21	-12.6% [at 2.33 µM] (inactive)	–
COc1ccc(/C=C2/SC(=O)N(CCCCCC(=O)Nc3ccccc3C(=O)O)C2=S)cc1	–	35.5 µM (active)
Cc1ccc(N(Cc2cc3ccccc3[nH]c2=O)C(=O)c2cccs2)cc1	-5.43% (inactive)	–
CCc1cccc(CC)c1NC(=O)Cn1c(=O)c(-c2cc(C)ccc2NC(C)=O)nc2ccccc21	-7.86% (inactive)	–
CCOC(=O)c1sc(NC(=O)CSc2nc(O)c(Cc3ccccc3)c(=O)[nH]2)nc1C	–	50.1 µM (active)
COc1ccc(S(=O)(=O)N2CCOCC2)cc1C(=O)NC1CCCCC1	18.8% [at 102 µM] (inactive)	–
N#C/C(=C\c1ccc(O)c(O)c1)C(=O)NCc1ccccc1	–	5.01 µM (active) and 5.62 µM (active) and 4.74 µM (active)
O=C(CSCc1cnn(-c2ccccc2)c1-n1cccc1)NCc1ccccc1Br	-6.39% (inactive)	–
CCc1ccc(C2CC(=O)c3c([nH]c(C(=O)OCc4ccc(C)cc4)c3C)C2)cc1 (centres undefined)	-1.01% (inactive)	–
CNC(=O)c1ccc(-c2nc(CN3CCc4ccccc43)c(C)o2)cc1	-0.994% [at 12.7 µM] (inactive)	–
Cc1ccc(-n2ncc3c(N4CCC(C(N)=O)CC4)ncnc32)cc1	-5.29% (inactive)	–
Cc1ccc(NC(=O)c2cccc(N(C)C)c2)cc1NC(=O)c1ccc(O)cc1	–	inactive and 14.1 µM (active)
COCC1CCN(C(=O)CCc2nnc(C3(c4ccc(Cl)cc4)CCC3)o2)C1 (centres undefined)	11% [at 102 µM] (inactive)	–
O=C1N[C@@H](Cc2ccccc2)C(=O)N2[C@H]1C[C@]1(Br)c3ccccc3N(S(=O)(=O)c3ccccc3)[C@H]21	7.4% [at 2.33 µM] (inactive)	–
Cc1ccc2nc(COc3ccc(NC(=O)COc4ccccc4F)cc3)cc(=O)n2c1	-2.61% (inactive)	–
COCCSc1nnc(NC(=O)CCS(=O)(=O)Cc2ccccc2)s1	15.9% [at 102 µM] (inactive)	–
O=C1C(=O)N(CCCO)C(c2ccccc2)/C1=C(\O)c1ccc(Br)cc1 (centres undefined)	12.3% [at 0.501 µM] (inactive)	–

Source: PubChem BioAssay AID504332 (National Center for Advancing Translational Sciences (NCATS), 2011)
